Only some compounds are listed: those with a hit (about 2.4% of all), similar ones and a draw of the others.
CRFBP-R2 block = CRF-BP/CRF-R2 complex antagonism; HEK293 CRF-R2/CRF-BP, CRF-induced calcium fluorescence; inhibition, % at 11.8 µM; 350,000 compounds, 0.59% hits;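 active = inhibition of the ligand-induced calcium signal above about 50% at the single tested concentration, limit read from the data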
ABHD5 PLIN5 PPI = ABHD5-PLIN5 protein interaction inhibition; Q00G26+Q8WTS1; Split G. princeps luciferase complementation, luminescence, 4 h; inhibition, % at 4 µM; 360,000 compounds, 0.78% hits; AID 602281;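 active = inhibition above the mean inhibition across every tested compound plus 3 SD, cut at about 22% in these data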;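 note: 0% = DMSO only wells and the 100% control is not disclosed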
TLR9-MyD88 inh = blocks human TLR9 binding to MyD88 | Q9NR96+Q99836 | CHO BLA complementation TLR9-MyD88, CCF4 FRET ratio | inhibition, % at 4.98 µM | 340,000 compounds, 0.21% hits | AID 504734;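 active = inhibition above the mean over all tested compounds plus 3 SD, cut at about 21% in these data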;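 note: 0% = DMSO only wells and 100% = clavulanate BLA inhibitor control wells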
TLR4 MyD88 comp = TLR4-MyD88 interaction inhibition in cells | O00206+Q99836 | HeLa CL3-4 TLR4/MyD88 BLA complementation, FRET ratio | inhibition, % at 8.4 µM | 200,000 compounds, 0.18% hits; in the data active = inhibition above about 25%;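 note: 0% = vehicle and 100% = reference inhibitor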
HTR2A ag = activates the mouse 5-HT2A serotonin receptor; P35363; CHO-K1 mHTR2A beta-arrestin complementation, luminescence; percent of 30 µM serotonin response; activation, % at 7.6 µM; 360,000 compounds, 0.66% hits; AID 624169;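 active = activation above a run cutoff, the mean activation of all tested compounds plus 3 SD, cut at about 14% in these data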;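 note: 0% = plate median of compound wells and 100% = 30 µM serotonin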
NOD2-RIPK2 inh = NOD2-RIPK2 protein interaction inhibition; O43353; CHO BLA complementation NOD2-RIPK2, CCF4 ratio; inhibition, % at 4.98 µM; 360,000 compounds, 0.38% hits; AID 624267; in the data active = inhibition above about 21%;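 note: 0% = vehicle only and 100% = reference blocker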
Target sequence (O43353 whole entry, looked up): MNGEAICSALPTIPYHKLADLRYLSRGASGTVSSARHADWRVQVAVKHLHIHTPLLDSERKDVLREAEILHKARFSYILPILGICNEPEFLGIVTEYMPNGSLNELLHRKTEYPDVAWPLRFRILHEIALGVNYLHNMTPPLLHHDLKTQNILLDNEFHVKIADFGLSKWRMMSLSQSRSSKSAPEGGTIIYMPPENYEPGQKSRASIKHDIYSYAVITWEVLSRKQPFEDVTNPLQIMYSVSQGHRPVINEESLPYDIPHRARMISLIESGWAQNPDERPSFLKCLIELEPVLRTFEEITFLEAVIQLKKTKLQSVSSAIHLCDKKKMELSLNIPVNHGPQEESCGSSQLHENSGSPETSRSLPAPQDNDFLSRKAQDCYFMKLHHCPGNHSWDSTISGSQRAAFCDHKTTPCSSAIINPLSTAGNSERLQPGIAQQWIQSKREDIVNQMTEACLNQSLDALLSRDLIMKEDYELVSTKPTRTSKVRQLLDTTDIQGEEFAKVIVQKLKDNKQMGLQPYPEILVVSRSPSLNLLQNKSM
TLR9-MyD88 conf = confirmation of human TLR9-MyD88 binding inhibitors; 680 compounds, 51% hits; AID 540250; shares compounds with TLR9-MyD88 inh; inhibition, % at 4.98 µM; CHO TLR9/MyD88 BLA complementation, CCF4 FRET ratio;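 active = mean inhibition across three repeats above about 21% taken from the earlier screen, limit read from the data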;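 note: blue over green emission ratio reports constitutive TLR9 MyD88 association via BLA complementation; 0% = DMSO vehicle wells and 100% = clavulanate BLA inhibitor wells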
BLA counter = non-selective beta-lactamase inhibitors in TLR9-MyD88 counter-screen. shares compounds with TLR9-MyD88 inh. CHO-BLA cells, CCF4 FRET ratio, BLA reporter. inhibition, % at 4.98 µM. 680 compounds, 7% hits;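 active = mean inhibition above a 50% cutoff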;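 note: counterscreen of TLR9-MyD88 hits on CMV-driven BLA in CHO-K1 cells; 0% = DMSO alone and 100% = clavulanate blocking BLA; higher means less blue over green ratio so more BLA blockade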
TLR9 CHO tox = CHO cell toxicity counter-screen for TLR9-MyD88 inhibitors. 680 compounds, 39% hits. shares compounds with TLR9-MyD88 inh. TLR9-MyD88 CHO cells cytotoxicity, luminescence. inhibition, % at 4.98 µM; in the data active = inhibition above about 11%
Starred values were filed as active, the others as inactive; x = not tested or not shown.

SMILES	CRFBP-R2 block	ABHD5 PLIN5 PPI	TLR9-MyD88 inh	TLR4 MyD88 comp	HTR2A ag	NOD2-RIPK2 inh	TLR9-MyD88 conf	BLA counter	TLR9 CHO tox
COc1ccc(OC)c(/C=C/c2nc3ccccc3[nH]c2=O)c1	-71	5	28*	x	3	14	30*	32	0
COc1ccc(C2CC(c3ccncc3)=NN2c2ccc(S(N)(=O)=O)cc2)cc1 (stereo not drawn)	-35	-1	19	x	0	37*	12	19	16*
COc1ccc(C(C)=O)cc1CN1C(=O)C(C)ON=C1c1cccc(C(F)(F)F)c1 (stereo not drawn)	x	-9	x	x	9	9	x	x	x
O=c1cc(CN(Cc2ccccc2)Cc2ccccc2)c2ccccc2o1	x	0	x	x	-5	-1	x	x	x
CS(=O)(=O)c1ccc(C(=O)OCC(=O)NCc2cccs2)cc1[N+](=O)[O-]	21	16	22*	x	5	10	29*	14	78*
Clc1ccc(-c2nc3c4ccccc4ccn3c2Cc2ccsc2)cc1	x	-3	x	x	-5	-7	x	x	x
Cc1ccc(N=N/C(=C\O)C(=O)c2ccc(Cl)cc2)cc1	-65	3	21*	-12	10	-10	6	4	11*
COc1cc(C(=O)Nc2ccc(C(C)=O)cc2)c(Br)c(OC)c1OC	1	-2	21*	0	11	11	1	-2	5
O=Nc1onc(-c2ccc([N+](=O)[O-])cc2)c1NO	14	-3	36*	7	-1	2	4	2	0
CCOC(=O)CS(=O)(=O)c1nc(-c2ccc(F)cc2)cc(C(F)(F)F)n1	-12	53*	42*	7	-8	69*	37*	14	99*
O=C(CCNS(=O)(=O)c1ccc(Br)cc1)NC1CCCCC1	-7	3	-4	-11	5	-1	x	x	x
O=C(C1CCCCC1)N1CCC(c2nc3c(nnn3Cc3c(F)cccc3Cl)c(=O)[nH]2)CC1	-6	6	4	15	2	-8	x	x	x
N#CC1=C(N)OC2=C(CC/C2=C\c2ccccc2Cl)C1c1ccccc1Cl (stereo not drawn)	-86	5	32*	2	-4	11	7	7	2
COc1ccc(C2=CC(c3ccc(C)cc3)n3nnnc3N2)cc1 (stereo not drawn)	-81	-5	26*	8	3	27*	5	7	-2
Cc1cccc(NC(=O)CCN2C(=O)c3ccccc3S2(=O)=O)c1C	8	7	21*	x	13	-15	4	1	-1
N#Cc1cccc(NC(=O)COC(=O)CCc2nc3ccccc3c(=O)[nH]2)c1	-3	-2	21*	-12	0	-6	-1	0	-2
CCCCNC(=O)c1nc(C2CCNCC2)oc1-c1cccc(C(F)(F)F)c1	x	2	x	x	-4	-2	x	x	x
CC(C)[C@@H](C(=O)N[C@@H](CCc1ccc(O)cc1)C(=O)O)N(C)C(=O)[C@H](CO)NC(=O)[C@@H](O)[C@H](N)CCCCCCCCl	x	0	x	x	-3	-5	x	x	x
Nc1c(C(=O)Nc2nccs2)sc2nc(-c3cccs3)cc(C(F)(F)F)c12	-43	-6	22*	24	0	19	7	12	-4
CN1CCN(c2ccc(Cl)cc2NC(=O)c2cccc(S(=O)(=O)N(C)C)c2)CC1	4	4	-8	-10	0	-1	x	x	x
Cc1ccc(S(=O)(=O)CCc2nnc(NC(=O)c3cnccn3)s2)cc1	-13	0	4	-12	1	-3	x	x	x
CCOC(=O)Nc1ccc2c(c1)N(C(=O)N1CCN(C)CC1)c1ccccc1S2	3	11	-10	-3	-7	-2	x	x	x
